# Assay outcomes as filed in PubChem BioAssay.
# Rab9 promoter act = Rab9 promoter activation. Huh7 Rab9 promoter-luciferase reporter, luminescence, 24 h. Potency, µM (highest dose often 9.22 µM), inactives show at the top dose activation, negative = inhibition, actives largely listed as activators. 320,000 tested, 2.8% active. AID 485297; note: % of control where 0% means no effect; nearly all actives have a fitted effect of over 60% in size
#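 Stable Rab9-luc Huh7, 1500 cells/well, 2 h settle; cmpd in DMSO, 24 h, 37 °C/5% CO2; luciferase reagent 10 min RT; luminescence.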
# ELG1 genotox = inducers of genotoxicity in HEK293T ELG1-luciferase cells; HEK293T ELG1-luciferase reporter, luminescence, 16 h; Potency, µM (highest dose often 46 µM), inactives show at the top dose activity change, positive = activation, hits mostly activators; 330,000 tested, 1.3% active; AID 504466; note: % of control where 0% means no effect; nearly all actives have a fitted effect of over 60% in size
#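 Screening used a luciferase reporter fused to human ELG1 in HEK293T cells. Luminescence was read on a CCD plate imager after 16 hr exposure and 30 min ONE-Glo incubation.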
# NPC1 promoter act = activators of NPC1 promoter; Huh7 NPC1 promoter luciferase reporter, 24 h; Potency, µM (series often up to 9.22 µM), without a hit: at the top dose activation, usual class: activators; 320,000 tested, 2.4% active; AID 485313; note: % of control where 0% means no effect; nearly all actives have a fitted effect of over 60% in size
#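 NPC1 promoter–luciferase Huh7 cells; 24 h compound; luminescence.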
# FLuc counter = counter-screen for miR-21 project: firefly luciferase inhibitors or activators; AID 588342; 360,000 tested, 6.9% active; purified FLuc, Km substrates, luminescence inhibition; P08659; Potency, µM (highest dose often 57.5 µM), for inactives: at the highest dose activity change, negative = inhibition, most hits filed as inhibitors;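 note: plate controls were vehicle for no effect and reference inhibitor for full effect; nearly all actives have a fitted effect of over 55% in size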
# Target sequence (P08659 whole entry, looked up): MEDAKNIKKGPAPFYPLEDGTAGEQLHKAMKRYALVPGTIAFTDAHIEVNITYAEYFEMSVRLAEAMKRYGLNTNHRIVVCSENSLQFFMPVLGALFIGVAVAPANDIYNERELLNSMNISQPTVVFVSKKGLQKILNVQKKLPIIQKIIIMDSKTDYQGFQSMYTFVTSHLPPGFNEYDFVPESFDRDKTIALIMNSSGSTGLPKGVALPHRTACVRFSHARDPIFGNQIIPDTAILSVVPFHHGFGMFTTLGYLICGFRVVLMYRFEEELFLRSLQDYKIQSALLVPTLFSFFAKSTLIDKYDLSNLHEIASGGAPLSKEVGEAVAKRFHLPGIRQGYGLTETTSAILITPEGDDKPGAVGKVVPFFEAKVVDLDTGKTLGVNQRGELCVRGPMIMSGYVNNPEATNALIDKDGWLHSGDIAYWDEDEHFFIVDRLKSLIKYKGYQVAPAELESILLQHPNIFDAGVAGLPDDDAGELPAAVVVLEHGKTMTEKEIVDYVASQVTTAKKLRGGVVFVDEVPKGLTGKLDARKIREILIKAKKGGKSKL
#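 Purified P. pyralis luciferase (10nM final) with 10uM D-luciferin and 10uM ATP (Km levels) in 50mM Tris acetate pH 7.5, 10mM Mg acetate, 0.01% Tween-20, 0.05% BSA; qHTS 6-point titration, ~60 µM downward; luminescence read.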
# Luc counter = counter-screen: inhibitors of Kinase-Glo firefly luciferase | Potency, µM (doses to about 38.3 µM), without a hit: top-dose activity change, negative = inhibition, usual class: inhibitors | 200,000 tested, 0.28% active | Kinase-Glo luciferase, ATP luminescence, 8 min | Q27757 | AID 1379; note: % is set by controls: 0 for no effect and ±100 for the full control effect; nearly all actives have a fitted effect of over 60% in size
#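 Substrate mix (final 50 mM imidazole pH 7.2, 50 mM KCl, 7 mM MgCl2, 10 uM ATP, 0.01% Tween 20, 0.05% BSA) plus pin-tool compound, then Kinase-Glo detection mix; 8 min ambient, luminescence read.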
# SMN2 splice enh = SMN2 splice variant enhancement. HEK293 SMN2-luciferase splicing reporter, luminescence, 30-36 h. Potency, µM (titrated, usually from 46.1 µM), for inactives: at the highest dose activity change, positive = activation, usual class: activators. 210,000 tested, 2.8% active; note: % of control where 0% means no effect; nearly all actives have a fitted effect of over 55% in size
#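 HEK293 cells carry an SMN2 […]–luciferase reporter in which exon 7 inclusion puts luciferase in frame. Cells were plated 10-12 h before compound addition, then incubated 30-36 h at 37C. ONE-Glo luminescence was read; sodium butyrate at 4.5 mM final served as control.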
# * hit, by the source's call; ? = inconclusive; / = no result shown; [ ] = another dose, or the depositor's remark. The list is not random: actives were taken first. Their share in the collection is about 7.4%. Calls come from the whole dose curve; as a rule, active = well fitted curve in the direction sought with a large enough effect; inconclusive = small, poorly fitted or top-dose-only effect, or another doubt; inactive = no such curve, though single readings can be large; an effect the other way counts as inactive or inconclusive. Potency is the fitted concentration of half-maximal effect.
SMILES,Rab9 promoter act,ELG1 genotox,NPC1 promoter act,FLuc counter,Luc counter,SMN2 splice enh
Cc1ccc(C)c(N2CCN(c3cc(C)nc4c(-c5ccc(Cl)cc5)c(C)nn34)CC2)c1,/,/,/,-0.4%,/,11.1%
CCCNC(=O)CCCN1C(=O)c2ccccc2Sc2ncccc21,-9.9%,-0.2%,-1.6%,-0.5%,/,/
COc1ccc(-n2nnnc2SCc2nc3ccccc3s2)cc1,?,16.4µM*,13.5%,10.7µM*,-6.9%,-5.8%
CC(C)(C)c1nnc(NC(=O)Nc2ccc(Cl)cc2)s1,?,-3.3%,?,-2.5%,/,/
O=C(COc1ccccc1Cl)Nc1cccc(S(=O)(=O)NC2=NCCCCC2)c1,-1.7%,-3.7%,-1.6%,19µM*,/,/
c1ccc2[nH]c(CSc3nccs3)nc2c1,14.2%,9.0%,13.7%,?,-4.6%,?
CC(Cc1cccs1)NC(=O)Nc1ccc(Cl)cc1 (configuration not stated),?,5.62µM*,?,12µM*,-4.8%,14.4%
Fc1ccc(CNC(=S)Nc2ccccc2Cl)cc1,-0.1%,0.6%,-2.0%,3.0%,-3.9%,?
CC1CCN(S(=O)(=O)c2ccc(C(=O)Nc3ccccn3)cc2)CC1,22.0%,20.6µM*,?,?,/,/
O=C(c1cc(-c2ccccc2)nc2ccccc12)N1CCN(c2ccccn2)CC1,-7.1%[1.84 µM],-13.1%,0.1%,12µM*,-0.9%,-5.2%
Cc1ccc(C(=O)N/C(=C\c2ccco2)C(=O)NCCc2c[nH]c3ccccc23)cc1,0.0%,3.4%,0.6%,15.1µM*,-1.0%,17.4%
N#Cc1c(N)nc2c(c1-c1ccc3c(c1)OCO3)CCc1ccccc1-2,-6.5%,11.6%,-2.4%,1.7%,-3.6%,?
CCOC(=O)CN1N=C(/C=C/c2ccc(C)cc2)CCC1=O,-4.9%,3.7%,0.7%,?,-1.5%,9.1%
COC(=O)Cn1c(=NC(=O)c2cccc(OC)c2)sc2cc(OC)ccc21,11.2%,-1.5%,11.9%,3.01µM*,-1.5%,-8.1%
Cc1csc(NC(=O)c2ccc(C)o2)n1,3.55µM*,?,?,15.1µM*,-18.0%,/
Cc1csc(NC(=O)Cc2ccccc2Cl)n1,5.01µM*,?,?,16.9µM*,/,/
O=C(c1cn(-c2ccccc2)nc1-c1ccccc1)N1CCOCC1,2.1%,-3.4%,-1.3%,?,9.7%,-21.0%
Cc1ccc2c(c1)c1nnc(SCC(=O)N3CCCc4ccccc43)nc1n2CC(=O)O,3.55µM*,?,3.55µM*,6.75µM*,10µM*,/
O=C(O)c1cc(Cl)c(Cl)cc1C(=O)Nc1cccc2cccnc12,1.2%,0.0%,0.1%,-16.7%,0.5%,4.3%
CC(C)OC(=O)CN1C(=O)S/C(=C/c2ccc(N3CCCCC3)o2)C1=O,-3.3%,27.6%,0.9%,21.3µM*,-5.7%,-10.0%
O=C(Nc1nc2ccc(F)cc2s1)c1cccs1,1.12µM*,?,3.16µM*,2.39µM*,-27.7%,3.16µM*
O=C(Nc1ccc(N2CCOCC2)c(Cl)c1)c1ccco1,3.55µM*,2.59µM*,1.41µM*,9.53µM*,-7.0%,12.6µM*
Cc1nc(Nc2ccccc2)sc1C(=O)c1ccccc1,3.55µM*,12.6%,?,21.3µM*,/,/
COc1cccc(C(=O)Nc2nnc(-c3ccccc3)s2)c1,1.58µM*,?,1.41µM*,4.78µM*,/,/
COc1ccc(-c2[nH]ncc2CN(CCO)Cc2cccs2)c(F)c1,-0.8%,-1.4%,-1.6%,0.4%,0.2%,/
COc1ccc(NC(=O)COc2ccc(C)cc2)c([N+](=O)[O-])c1,?,20.6µM*,2.82µM*,?,0.3%,0.2%
CC(=O)Oc1ccc(C(=O)Nc2nnc(C)s2)cc1,21.0%,?,24.5%,21.3µM*,-2.5%,25.6%
CCc1nc(-c2ccc(C)nc2OC)no1,-1.0%,1.3%,1.9%,2.5%[2.3 µM],-1.6%,-3.9%
COc1ccc(CCNC(=O)c2nc(-c3ccc(Cl)cc3)n3c2CCCCC3)c(OC)c1,/,/,/,-16.8%,/,/
